An excerpt weighted towards active compounds, which were near 1.2% of everything screened.
bovine MsrA act: activators of bovine methionine sulfoxide reductase A. purified bovine MsrA, absorbance read-out. activation, % at 10.6 µM. actives 0.3% (n = 360,000); in the data active = activation above about 7.5%;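 also: 0% = vehicle and 100% = reference activator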
MsrA inhibitor: inhibitors of bovine MsrA; purified bovine MsrA, absorbance read-out; inhibition, % at 15.5 µM; actives 0.75% (n = 360,000); AID 651718; in the data active = inhibition above about 4.5%;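 also: 0% = vehicle wells with enzyme and 100% = reference inhibitor wells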
NPR1 activator: GC-A (human) enzyme activation; HEK293 GC-A cells, cGMP TR-FRET, EC30 ANP; 0% at EC30 ANP, 100% saturating ANP; activation, % at 10 µM; actives 0.14% (n = 370,000); AID 1671463; in the data active = activation above about 40%
NPR2 activator: GC-B (human) receptor activation; HEK293-GC-B cells, CNP EC30, cGMP TR-FRET; 0% at EC30 CNP, 100% saturating CNP; actives 0.11% (n = 370,000); activation, % at 10 µM; AID 1920062; P20594;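 active = activation at 10 µM reaching about 35% in either raw or pattern-adjusted values, limit read from the data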
MsrA activ conf: confirmation of bovine methionine sulfoxide reductase A activators. AID 602270. purified bovine MsrA, absorbance read-out. activation, % at 10.6 µM. shares compounds with bovine MsrA act. actives 12% (n = 1,000); in the data active = activation above about 4%;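 also: enzyme coupled to thioredoxin and thioredoxin reductase with NADPH; 0% = vehicle wells and 100% = reference activator wells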
* marks the source's active call; other numbers are inactive results; nt = no result shown.

SMILES | bovine MsrA act | MsrA inhibitor | NPR1 activator | NPR2 activator | MsrA activ conf
CCC(Oc1ccccc1C)C(=O)N1CCCN(C)CC1 (configuration not stated) | 14* | 0 | 2 | -4 | -1
COc1cc(C(C)=O)ccc1Oc1ncnc2c1cnn2-c1ccc(F)cc1 | -2 | 1 | 47* | -2 | nt
Cc1sc(NC(=O)CN2CCCC2)nc1-c1ccc2c(c1)CCN2C(=O)c1ccc(F)cc1 | 12* | -1 | -6 | -7 | -3
CCCCNC(=O)C[C@@H]1C(=O)N(CCc2ccc(Cl)cc2)/C2=C/CCCCC[C@@]21C(=O)OCC | nt | nt | 1 | -12 | nt
CNc1nc(C)c([N+](=O)[O-])c(Nc2ccc(OC)cc2)n1 | -2 | 2 | 5 | 5 | nt
CC1Cc2cc(/C=C3/SC(=S)N(C)C3=O)ccc2O1 (configuration not stated) | -1 | 1 | -2 | -2 | nt
CC(=Nc1ccc(Cl)cc1N)c1c(O)cc(C)oc1=O | nt | 0 | -2 | 1 | nt
COCC(=O)Nc1ccc2c(c1)C(=O)N(C)[C@@H]1CC[C@@H](CC(=O)OC)O[C@H]1CO2 | nt | nt | 1 | 3 | nt
COc1ccc(-c2nnn(Cc3ccccc3F)n2)cc1 | 16* | 0 | -3 | -5 | 0
CC(=O)Nc1ccc(OCC(=O)NCCc2ccccc2)cc1 | 7.8* | 1 | 5 | 4 | 0
C=CCn1c(=O)c2c3c(sc2n2c(Nc4ccccc4)nnc12)CCCC3 | -5 | -2 | 26 | 26 | nt
CCC(C)(C)NC(=O)c1ccc(Sc2nncn2C)c([N+](=O)[O-])c1 | 1 | 1 | 3 | 6 | nt
CC1(C)CC(=O)C2=C(C1)N(CC1CCCO1)C(=O)NC2(C(F)(F)F)C(F)(F)F (configuration not stated) | 11* | 0 | 1 | -2 | -1
CCC(=O)Nc1ccc(Cl)cc1C(=O)c1ccc[nH]1 | nt | nt | -1 | -8 | nt
NC1=C(Br)C(=O)c2ccccc2C1=O | 9.7* | 1 | -1 | -3 | 9.4*
CC(C)COc1ccc(-c2csc(N3CCC(C(N)=O)CC3)n2)cc1 | nt | nt | 3 | -1 | nt
O=C(COc1ccccc1)Nc1ccc([N+](=O)[O-])cc1 | 20* | 2 | 0 | -4 | 2
c1ccc(-n2cnc3cc(NCc4ccco4)ccc32)cc1 | 9.5* | 0 | -4 | -4 | 1
Nn1c(SCC(=O)Nc2ccc(F)c(F)c2)nnc1C1CCCCC1 | 9.3* | 0 | -2 | -3 | -2
O=C(O)c1ccc(Nc2cc(Cl)c3nonc3c2[N+](=O)[O-])cc1 | -15 | 4 | 2 | -1 | nt
COc1ccc(/C=N/NC(=O)CCC(=O)Nc2ccc(F)cc2)c(OC)c1 | -10 | 4 | 0 | -3 | nt
Cc1ccc2cc(C#N)c(N3CCCN(S(=O)(=O)c4ccccc4)CC3)nc2c1 | 8.7* | 0 | 0 | 0 | -3
CN1C(=O)C2(c3ccccc31)c1c(oc3ccccc3c1=O)C(=O)N2CCCO (configuration not stated) | -2 | 0 | -5 | -8 | nt
O=C(Nc1ccc(N2C(=O)CC(c3ccccc3)C2=O)c(Cl)c1)c1ccccn1 (configuration not stated) | nt | nt | -1 | 4 | nt
Cn1c(NC(=O)c2ccccc2)nc(Cc2ccccc2)c1Cc1ccccc1 | nt | nt | -3 | -2 | nt
SMILES | bovine MsrA act | MsrA inhibitor | NPR1 activator | NPR2 activator | MsrA activ conf
CC(=C\C=O)/C(C)=C/CC[C@@H]1O[C@@H]2C[C@@H]3O[C@](C)(C[C@H]4C[C@H](O)[C@@H]5O[C@@H]6C[C@H](O)[C@@H](C)O[C@@]6(C)CC[C@H]5O4)[C@@H](O)CC[C@@]3(C)O[C@H]2[C@@H](O)[C@@H]1C | nt | nt | 4 | -4 | nt
COc1cc(OC)cc(C(=O)NC2CCN(CC(=O)Nc3cccc4ccccc34)CC2)c1 | 8.9* | 1 | -1 | -11 | -1
C#CCNC(=O)C[C@@H]1C(=O)N2CCCC3=C2[C@@]1(C(=O)OC)CCCC3 | nt | nt | 6 | 4 | nt
C=CCn1c(SCC(=O)O)nnc1-c1ccco1 | nt | nt | 2 | 6 | nt
CCN(CC)C(=O)O[C@H]1CC[C@@]23CCCN2C(=O)CCC[C@H]3[C@H]1C | nt | nt | -1 | -2 | nt
COc1ccc(C(=O)NC(=O)COC(=O)C2CC2C)cc1 (configuration not stated) | 8.0* | 0 | 3 | 3 | -3
COc1ccc(-c2nc(=S)[nH][nH]2)cc1OC | 10* | 2 | 0 | 0 | 2
Cc1cc(C)n(-c2ccc(C(=O)Nc3ccc4c(c3)OCO4)cc2)n1 | 8.4* | 1 | 0 | -5 | -6
CC(=O)Nc1ccc(S(=O)(=O)NC2=C(N3CCN(C)CC3)C(=O)c3ccccc3C2=O)cc1 | 26* | 2 | -2 | -4 | 1
CN1C(=O)C[C@@](C#N)(C(=O)NCc2ccc3c(c2)OCO3)[C@H]1c1ccccc1 | nt | nt | -1 | 2 | nt

Screening results deposited in PubChem by several laboratories.
